Reference: the supplement of paper PMC10849652
About 8,800 targets were measured; listed, in parts, are those with a hit and a random draw of the rest. About 0.5% of all pairs of compound and target were hits.

Legend:
Test in all cases: log2 fold change, soluble protein after heating vs DMSO (PISA); higher = thermal stabilisation; K562 lysate, 10 uM; active = over 0.2 and 3.5 SD of the protein, either way, in both replicates (recomputed)
lapatinib = compound: CS(=O)(=O)CCNCc1ccc(-c2ccc3ncnc(Nc4ccc(OCc5cccc(F)c5)c(Cl)c4)c3c2)o1 [lapatinib]
Procedure, shortened: (§1)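 To prepare the extract, K562 pellets were dounce-homogenised in PBS pH 7.4 with 1 mM MgCl2, giving crude material at 1 mg/mL protein. This was treated with 10 μM compound for 30 min, then heated in aliquots for 3 min over 48°C-58°C before pooling and addition of NP-40 to 0.5% at 4°C. Centrifugation at 21,000xg for 90 min left soluble protein in the supernatant, which TMTpro 16plex LC-MS/MS quantified with equalised channel sums. Results are log-two fold changes in thermal stability compared with solvent controls, from duplicates.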

pictilisib = compound: CS(=O)(=O)N1CCN(Cc2cc3nc(-c4cccc5[nH]ncc45)nc(N4CCOCC4)c3s2)CC1 [pictilisib]
Procedure, shortened: as §1

crizotinib = compound: C[C@@H](Oc1cc(-c2cnn(C3CCNCC3)c2)cnc1N)c1c(Cl)ccc(F)c1Cl [crizotinib]
Procedure, shortened: as §1

[1] = compound: C[C@H](C1=CC=C(C=C1)C(=O)NC2=C3C=CNC3=NC=C2)N
Procedure, shortened: as §1

duvelisib = compound: C[C@H](Nc1ncnc2nc[nH]c12)c1cc2cccc(Cl)c2c(=O)n1-c1ccccc1 [duvelisib]
Procedure, shortened: as §1

gandotinib = compound: Cc1cc(Nc2cc(CN3CCOCC3)c3nc(C)c(Cc4ccc(Cl)cc4F)n3n2)n[nH]1 [gandotinib]
Procedure, shortened: as §1

tozasertib = compound: Cc1cc(Nc2cc(N3CCN(C)CC3)nc(Sc3ccc(NC(=O)C4CC4)cc3)n2)n[nH]1 [tozasertib]
Procedure, shortened: as §1

doramapimod = compound: Cc1ccc(-n2nc(C(C)(C)C)cc2NC(=O)Nc2ccc(OCCN3CCOCC3)c3ccccc23)cc1 [doramapimod]
Procedure, shortened: as §1

bafetinib = compound: Cc1ccc(NC(=O)c2ccc(CN3CC[C@H](N(C)C)C3)c(C(F)(F)F)c2)cc1Nc1nccc(-c2cncnc2)n1 [bafetinib]
Procedure, shortened: as §1

[2] = compound: Cc1cccc(CC(=O)N2CCc3c2ccc(-c2cn(C)c4ncnc(N)c24)c3F)n1
Procedure, shortened: as §1

nilotinib = compound: Cc1cn(-c2cc(NC(=O)c3ccc(C)c(Nc4nccc(-c5cccnc5)n4)c3)cc(C(F)(F)F)c2)cn1 [nilotinib]
Procedure, shortened: as §1

[3] = compound: Cc1nc(Nc2n[nH]c3c2CN(C(=O)N[C@H](CN(C)C)c2ccccc2)C3(C)C)c2sccc2n1
Procedure, shortened: as §1

dasatinib = compound: Cc1nc(Nc2ncc(C(=O)Nc3c(C)cccc3Cl)s2)cc(N2CCN(CCO)CC2)n1 [dasatinib]
Procedure, shortened: as §1

[4] = compound: Cc1ncc(-c2ccnc(Nc3ccc(S(C)(=O)=O)cc3)n2)n1C(C)C
Procedure, shortened: as §1

[5] = compound: Cn1cc(-c2ccc3c(c2)CCN3C(=O)Cc2cccc(C(F)(F)F)c2)c2c(N)ncnc21
Procedure, shortened: as §1

quisinostat = compound: Cn1cc(CNCC2CCN(c3ncc(C(=O)NO)cn3)CC2)c2ccccc21 [quisinostat]
Procedure, shortened: as §1

tipifarnib = compound: Cn1cncc1[C@@](N)(c1ccc(Cl)cc1)c1ccc2c(c1)c(-c1cccc(Cl)c1)cc(=O)n2C [tipifarnib]
Procedure, shortened: as §1

[6] = compound: NC(=O)Nc1cc(-c2cccc(F)c2)sc1C(=O)N[C@H]1CCCNC1
Procedure, shortened: as §1

[7] = compound: NC(=O)c1cnc(N[C@@H]2CCCC[C@@H]2N)nc1Nc1cccc(-n2nccn2)c1
Procedure, shortened: as §1

[8] = compound: NC1(c2ccc(-c3nc4ccn5c(=O)[nH]nc5c4cc3-c3ccccc3)cc2)CCC1
Procedure, shortened: as §1

Measured: log2 fold change

RASA2 (UniProt Q15283)
Sequence of UniProt Q15283 (Q15283 whole entry, looked up): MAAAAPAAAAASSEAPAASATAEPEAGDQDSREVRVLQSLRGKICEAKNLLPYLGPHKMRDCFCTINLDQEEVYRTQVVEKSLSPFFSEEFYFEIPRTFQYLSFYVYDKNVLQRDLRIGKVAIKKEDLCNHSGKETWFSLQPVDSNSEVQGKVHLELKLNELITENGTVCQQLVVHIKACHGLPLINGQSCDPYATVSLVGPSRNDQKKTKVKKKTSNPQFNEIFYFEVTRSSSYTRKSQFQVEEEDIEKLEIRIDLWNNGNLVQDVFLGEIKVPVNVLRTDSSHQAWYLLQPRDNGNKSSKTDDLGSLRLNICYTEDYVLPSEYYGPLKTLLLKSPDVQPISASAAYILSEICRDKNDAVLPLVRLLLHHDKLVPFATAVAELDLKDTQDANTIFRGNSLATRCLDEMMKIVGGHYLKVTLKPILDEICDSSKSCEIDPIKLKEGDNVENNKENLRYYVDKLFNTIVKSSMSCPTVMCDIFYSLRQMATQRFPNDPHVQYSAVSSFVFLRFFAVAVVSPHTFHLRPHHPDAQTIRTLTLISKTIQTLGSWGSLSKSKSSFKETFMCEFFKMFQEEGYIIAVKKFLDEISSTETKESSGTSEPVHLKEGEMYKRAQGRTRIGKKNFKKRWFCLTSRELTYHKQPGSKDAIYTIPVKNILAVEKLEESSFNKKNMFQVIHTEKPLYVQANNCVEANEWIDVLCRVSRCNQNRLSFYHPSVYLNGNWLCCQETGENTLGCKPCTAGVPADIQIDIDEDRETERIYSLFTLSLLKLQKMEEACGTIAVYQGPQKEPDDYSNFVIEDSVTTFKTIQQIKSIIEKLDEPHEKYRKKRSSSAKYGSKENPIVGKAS
inactive: lapatinib 0.026 | pictilisib -0.089 | crizotinib -0.014 | [1] -0.007 | duvelisib -0.045 | gandotinib -0.087 | tozasertib 0.013 | doramapimod 0.072 | bafetinib -0.078 | [2] 0.096 | nilotinib -0.049 | [3] -0.037 | dasatinib -0.015 | [4] 0.063 | [5] 0 | quisinostat -0.071 | tipifarnib 0.018 | [6] -0.011 | [7] 0.042 | [8] -0.031

SCD (UniProt O00767)
Sequence of UniProt O00767 (O00767 whole entry, looked up): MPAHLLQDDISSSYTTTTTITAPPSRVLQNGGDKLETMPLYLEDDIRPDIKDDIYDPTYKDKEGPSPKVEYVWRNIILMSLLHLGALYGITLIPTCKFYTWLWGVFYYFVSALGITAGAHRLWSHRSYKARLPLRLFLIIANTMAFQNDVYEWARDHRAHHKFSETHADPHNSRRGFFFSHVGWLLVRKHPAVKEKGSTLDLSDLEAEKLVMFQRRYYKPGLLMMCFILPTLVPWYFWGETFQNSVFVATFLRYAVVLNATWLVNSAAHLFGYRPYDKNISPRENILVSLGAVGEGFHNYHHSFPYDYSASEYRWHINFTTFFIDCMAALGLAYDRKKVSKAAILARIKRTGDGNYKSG
inactive: lapatinib 0.059 | pictilisib 0 | crizotinib -0.08 | duvelisib 0.067 | gandotinib 0.155 | tozasertib 0.065 | doramapimod 0.077 | bafetinib -0.053 | [2] 0.273 | nilotinib -0.007 | [3] -0.017 | dasatinib 0.01 | [4] -0.01 | [5] 0.007 | quisinostat -0.144 | tipifarnib -0.077 | [6] -0.023 | [7] -0.183 | [8] 0.03
active: [1] -0.443

SAR1B (UniProt Q9Y6B6)
Sequence of UniProt Q9Y6B6 (Q9Y6B6 whole entry, looked up): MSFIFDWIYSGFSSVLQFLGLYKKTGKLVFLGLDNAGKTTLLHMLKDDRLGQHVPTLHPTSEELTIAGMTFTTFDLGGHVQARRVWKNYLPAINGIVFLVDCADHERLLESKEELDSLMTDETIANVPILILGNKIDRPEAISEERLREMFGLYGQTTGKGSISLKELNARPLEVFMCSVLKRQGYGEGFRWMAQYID
inactive: lapatinib 0.122 | pictilisib 0.036 | crizotinib -0.056 | [1] -0.031 | duvelisib 0.004 | tozasertib -0.005 | bafetinib -0.079 | [2] 0.08 | nilotinib 0.202 | [3] 0.101 | dasatinib 0.047 | [4] -0.013 | [5] -0.038 | quisinostat 0.028 | tipifarnib -0.217 | [6] -0.02 | [7] -0.092 | [8] -0.016
active: gandotinib 0.44 | doramapimod 0.578

RTN4IP1 (UniProt Q8WWV3)
active: [3] -0.34
inactive: lapatinib -0.02 | pictilisib 0.017 | crizotinib -0.021 | [1] 0.056 | duvelisib 0.072 | gandotinib -0.057 | tozasertib 0.009 | doramapimod -0.016 | bafetinib 0.059 | [2] -0.048 | nilotinib -0.056 | dasatinib -0.046 | [4] -0.259 | [5] 0.028 | quisinostat -0.033 | tipifarnib 0.245 | [6] -0.055 | [7] -0.012 | [8] 0.148

RSU1 (UniProt Q15404)
Sequence of UniProt Q15404 (Q15404 whole entry, looked up): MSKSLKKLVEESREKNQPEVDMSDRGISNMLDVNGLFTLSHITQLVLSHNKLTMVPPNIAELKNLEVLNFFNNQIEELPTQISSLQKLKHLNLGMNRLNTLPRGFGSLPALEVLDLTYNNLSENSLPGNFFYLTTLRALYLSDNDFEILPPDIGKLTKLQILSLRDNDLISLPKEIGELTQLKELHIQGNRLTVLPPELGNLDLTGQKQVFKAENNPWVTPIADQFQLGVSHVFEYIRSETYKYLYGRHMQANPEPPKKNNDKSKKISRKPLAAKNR
inactive: lapatinib 0.001 | pictilisib 0.045 | crizotinib 0.07 | duvelisib 0.007 | gandotinib -0.116 | tozasertib 0.015 | doramapimod -0.045 | bafetinib 0.039 | [2] -0.135 | nilotinib 0.011 | [3] -0.011 | dasatinib 0.007 | [4] -0.028 | [5] 0.001 | quisinostat 0.112 | tipifarnib 0.016 | [6] -0.002 | [7] 0.007 | [8] 0.002
active: [1] 0.329

RALA (UniProt P11233)
Sequence of UniProt P11233 (P11233 whole entry, looked up): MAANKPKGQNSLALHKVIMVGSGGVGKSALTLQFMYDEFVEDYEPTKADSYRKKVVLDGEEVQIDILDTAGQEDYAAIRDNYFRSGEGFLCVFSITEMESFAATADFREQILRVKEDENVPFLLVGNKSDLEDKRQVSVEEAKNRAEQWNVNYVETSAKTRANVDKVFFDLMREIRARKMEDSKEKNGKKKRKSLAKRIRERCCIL
active: [1] -0.3 | [2] 0.217
inactive: lapatinib -0.017 | pictilisib -0.022 | crizotinib 0.012 | duvelisib 0 | gandotinib 0.158 | tozasertib -0.009 | doramapimod 0.014 | bafetinib 0.029 | nilotinib -0.04 | [3] -0.001 | dasatinib 0.017 | [4] -0.04 | [5] -0.018 | quisinostat 0.004 | tipifarnib -0.041 | [6] 0.033 | [7] 0.038 | [8] -0.003

RBMX (UniProt P38159)
Sequence of UniProt P38159 (P38159 whole entry, looked up): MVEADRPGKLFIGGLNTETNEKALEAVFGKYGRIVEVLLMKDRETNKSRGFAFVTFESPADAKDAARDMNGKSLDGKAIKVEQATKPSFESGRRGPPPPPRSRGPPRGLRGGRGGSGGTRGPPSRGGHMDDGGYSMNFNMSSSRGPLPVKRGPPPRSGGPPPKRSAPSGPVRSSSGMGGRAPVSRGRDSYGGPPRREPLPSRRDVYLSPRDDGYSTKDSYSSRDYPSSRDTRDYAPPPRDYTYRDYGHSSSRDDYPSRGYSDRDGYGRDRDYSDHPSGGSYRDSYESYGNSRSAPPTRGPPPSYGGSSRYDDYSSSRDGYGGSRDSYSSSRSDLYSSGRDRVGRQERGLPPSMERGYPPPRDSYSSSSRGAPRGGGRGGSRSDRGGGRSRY
inactive: lapatinib 0.002 | pictilisib 0.012 | crizotinib 0.022 | [1] 0.011 | duvelisib 0.033 | gandotinib -0.003 | tozasertib 0.013 | doramapimod 0.008 | bafetinib 0.068 | [2] 0.022 | nilotinib 0.034 | [3] -0.079 | dasatinib -0.029 | [4] -0.052 | [5] -0.007 | quisinostat 0.042 | tipifarnib 0.005 | [6] 0.014 | [7] 0.033 | [8] -0.021

RBBP7 (UniProt Q16576)
Sequence of UniProt Q16576 (Q16576 whole entry, looked up): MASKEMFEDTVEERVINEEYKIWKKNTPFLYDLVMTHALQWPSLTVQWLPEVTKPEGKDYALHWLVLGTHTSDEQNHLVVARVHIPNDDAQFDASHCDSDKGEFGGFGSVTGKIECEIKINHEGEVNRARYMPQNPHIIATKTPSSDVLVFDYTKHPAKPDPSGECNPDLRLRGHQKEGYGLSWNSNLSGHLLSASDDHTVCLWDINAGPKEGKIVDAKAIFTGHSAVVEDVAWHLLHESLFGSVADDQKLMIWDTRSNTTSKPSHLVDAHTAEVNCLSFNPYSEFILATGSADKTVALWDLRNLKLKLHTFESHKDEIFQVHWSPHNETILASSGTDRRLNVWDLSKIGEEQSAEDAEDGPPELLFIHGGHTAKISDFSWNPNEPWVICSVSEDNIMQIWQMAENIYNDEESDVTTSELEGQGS
inactive: lapatinib 0.001 | pictilisib 0.007 | crizotinib 0.026 | duvelisib 0.02 | tozasertib 0.073 | doramapimod -0.036 | bafetinib -0.072 | nilotinib -0.02 | [3] -0.002 | dasatinib 0.029 | [4] 0.007 | [5] -0.006 | quisinostat -0.041 | tipifarnib 0.014 | [6] 0.04 | [7] -0.003 | [8] 0.039

RABL3 (UniProt Q5HYI8)
inactive: lapatinib 0.036 | pictilisib -0.028 | crizotinib -0.102 | [1] -0.017 | duvelisib 0.198 | gandotinib -0.097 | tozasertib -0.003 | doramapimod 0.085 | bafetinib -0.05 | [2] 0.031 | nilotinib 0.049 | [3] -0.03 | dasatinib -0.077 | [4] -0.051 | [5] 0.01 | quisinostat -0.056 | tipifarnib 0.08 | [6] 0.084 | [7] -0.003 | [8] 0.267

RETREG2 (UniProt Q8NC44)
inactive: lapatinib -0.051 | pictilisib -0.037 | crizotinib -0.074 | [1] -0.052 | gandotinib -0.052 | tozasertib 0.025 | doramapimod -0.005 | bafetinib -0.141 | [2] 0.122 | [3] -0.135 | [4] 0.055 | quisinostat -0.084 | tipifarnib -0.076 | [6] -0.016 | [7] -0.012 | [8] -0.022
active: nilotinib 0.363

RECQL5 (UniProt O94762)
Sequence of UniProt O94762 (O94762 whole entry, looked up): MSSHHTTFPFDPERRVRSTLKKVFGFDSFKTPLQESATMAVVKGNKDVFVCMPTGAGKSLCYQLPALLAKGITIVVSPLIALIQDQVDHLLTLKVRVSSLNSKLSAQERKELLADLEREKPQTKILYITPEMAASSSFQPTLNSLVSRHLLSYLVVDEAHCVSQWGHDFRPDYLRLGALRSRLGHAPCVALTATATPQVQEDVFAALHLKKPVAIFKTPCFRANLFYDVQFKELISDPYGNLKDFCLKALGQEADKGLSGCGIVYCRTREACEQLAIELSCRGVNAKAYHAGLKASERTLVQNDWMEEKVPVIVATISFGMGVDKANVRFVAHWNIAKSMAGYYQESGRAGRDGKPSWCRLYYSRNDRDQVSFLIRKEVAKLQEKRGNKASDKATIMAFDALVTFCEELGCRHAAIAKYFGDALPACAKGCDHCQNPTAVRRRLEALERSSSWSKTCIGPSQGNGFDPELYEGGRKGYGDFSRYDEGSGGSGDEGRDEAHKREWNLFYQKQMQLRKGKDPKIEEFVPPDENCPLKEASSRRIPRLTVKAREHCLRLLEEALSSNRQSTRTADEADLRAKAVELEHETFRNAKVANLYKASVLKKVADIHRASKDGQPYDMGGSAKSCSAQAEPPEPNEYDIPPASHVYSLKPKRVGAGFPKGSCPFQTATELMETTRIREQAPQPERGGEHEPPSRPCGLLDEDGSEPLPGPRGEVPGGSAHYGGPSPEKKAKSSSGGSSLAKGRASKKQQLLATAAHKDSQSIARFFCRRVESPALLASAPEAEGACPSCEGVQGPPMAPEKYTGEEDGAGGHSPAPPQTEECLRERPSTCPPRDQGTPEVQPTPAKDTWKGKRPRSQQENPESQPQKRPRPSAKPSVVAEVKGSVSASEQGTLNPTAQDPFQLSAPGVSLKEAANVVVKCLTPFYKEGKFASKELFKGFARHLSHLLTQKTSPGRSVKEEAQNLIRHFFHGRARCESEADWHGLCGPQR
inactive: lapatinib 0.277 | pictilisib 0.06 | crizotinib 0.049 | [1] 0.084 | duvelisib 0.029 | gandotinib -0.15 | tozasertib 0.031 | doramapimod -0.008 | bafetinib -0.062 | [2] -0.09 | nilotinib -0.026 | [3] 0.057 | dasatinib 0.023 | [4] 0.011 | [5] -0.04 | quisinostat -0.013 | tipifarnib -0.064 | [6] 0.034 | [7] 0.343 | [8] 0.049

RBSN (UniProt Q9H1K0)
Sequence of UniProt Q9H1K0 (Q9H1K0 whole entry, looked up): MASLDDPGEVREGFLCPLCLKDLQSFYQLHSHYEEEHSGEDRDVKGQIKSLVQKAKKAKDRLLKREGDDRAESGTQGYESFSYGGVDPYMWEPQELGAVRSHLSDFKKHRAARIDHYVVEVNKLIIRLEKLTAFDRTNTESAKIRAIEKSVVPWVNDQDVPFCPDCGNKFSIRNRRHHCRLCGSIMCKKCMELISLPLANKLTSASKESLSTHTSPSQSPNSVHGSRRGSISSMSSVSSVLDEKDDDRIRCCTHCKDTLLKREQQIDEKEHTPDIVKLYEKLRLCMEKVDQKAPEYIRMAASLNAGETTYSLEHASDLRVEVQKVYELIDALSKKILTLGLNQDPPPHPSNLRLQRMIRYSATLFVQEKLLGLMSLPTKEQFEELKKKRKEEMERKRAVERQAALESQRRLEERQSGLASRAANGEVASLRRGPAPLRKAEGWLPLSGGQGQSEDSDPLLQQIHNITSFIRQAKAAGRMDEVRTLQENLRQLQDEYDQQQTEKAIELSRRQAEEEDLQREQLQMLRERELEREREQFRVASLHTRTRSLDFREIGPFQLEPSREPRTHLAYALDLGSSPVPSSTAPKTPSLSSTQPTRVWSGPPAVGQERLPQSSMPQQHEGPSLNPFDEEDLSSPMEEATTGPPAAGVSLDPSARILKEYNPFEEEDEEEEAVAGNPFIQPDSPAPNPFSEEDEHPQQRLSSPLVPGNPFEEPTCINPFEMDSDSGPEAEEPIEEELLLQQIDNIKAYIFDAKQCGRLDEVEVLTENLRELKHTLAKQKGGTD
inactive: lapatinib -0.008 | pictilisib -0.024 | crizotinib -0.012 | [1] -0.032 | duvelisib 0.093 | gandotinib 0.019 | tozasertib 0.13 | doramapimod -0.026 | bafetinib 0.026 | [2] 0.059 | nilotinib -0.047 | [3] 0.057 | dasatinib -0.106 | [4] 0.034 | [5] -0.004 | quisinostat -0.04 | tipifarnib -0.036 | [6] 0.05 | [7] 0.039 | [8] 0.029

SEC13 isoform 3 (UniProt P55735)
Sequence of UniProt P55735 (P55735 whole entry, looked up): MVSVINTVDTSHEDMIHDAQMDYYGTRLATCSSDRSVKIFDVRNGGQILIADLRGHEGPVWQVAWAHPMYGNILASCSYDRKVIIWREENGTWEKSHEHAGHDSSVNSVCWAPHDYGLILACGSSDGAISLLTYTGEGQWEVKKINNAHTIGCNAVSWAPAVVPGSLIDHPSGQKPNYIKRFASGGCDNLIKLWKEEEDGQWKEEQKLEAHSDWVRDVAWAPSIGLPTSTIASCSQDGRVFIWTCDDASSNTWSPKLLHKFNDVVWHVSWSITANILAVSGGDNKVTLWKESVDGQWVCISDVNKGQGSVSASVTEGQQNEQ
active: [1] 0.417
inactive: lapatinib 0 | pictilisib 0.023 | crizotinib 0.058 | duvelisib 0.02 | gandotinib -0.076 | tozasertib 0.01 | doramapimod -0.031 | bafetinib -0.016 | [2] -0.068 | nilotinib -0.02 | [3] 0.038 | dasatinib -0.01 | [4] 0.031 | [5] 0.02 | quisinostat 0.079 | tipifarnib -0.014 | [6] 0.006 | [7] 0.006 | [8] -0.006

RAB3IL1 (UniProt Q8TBN0)
inactive: lapatinib -0.002 | pictilisib -0.034 | crizotinib -0.023 | [1] 0 | duvelisib -0.003 | gandotinib -0.014 | tozasertib -0.004 | doramapimod -0.012 | bafetinib 0.006 | [2] -0.02 | nilotinib -0.025 | [3] -0.026 | dasatinib -0.048 | [4] 0.041 | [5] 0.017 | quisinostat -0.002 | tipifarnib 0.037 | [6] 0.004 | [7] 0.017 | [8] 0.033

RASA3 (UniProt Q14644)
inactive: lapatinib 0.08 | pictilisib -0.044 | crizotinib -0.061 | [1] -0.049 | duvelisib 0.103 | gandotinib -0.026 | tozasertib -0.017 | doramapimod -0.005 | bafetinib -0.198 | [2] 0.005 | nilotinib 0.065 | [3] -0.014 | dasatinib -0.144 | [4] 0.039 | [5] 0.109 | quisinostat 0.062 | tipifarnib 0.009 | [6] 0.011 | [7] 0.012 | [8] 0.089

RNF17 (UniProt Q9BXT8)
inactive: lapatinib -0.02 | pictilisib 0.031 | crizotinib 0.105 | [1] 0.08 | duvelisib -0.071 | gandotinib 0.028 | tozasertib 0.119 | doramapimod 0.006 | bafetinib -0.285 | [2] -0.257 | dasatinib -0.055 | [5] 0.061 | quisinostat 0.142 | [6] 0.054 | [7] 0.046 | [8] 0.043
